# According to PubChem BioAssay (NCI):
# About 79,000 compounds went through this panel and 15% of them were active in at least one assay; those are over-represented in the sample as a whole. A number with no mark means an inactive call. Calls of active or inactive are those of the source. Cut-off read from the data, not from the text of the source: active = growth inhibition above about 70%; inactive = the rest.
# How the values were obtained:
# [1] = NCI Yeast Anticancer Drug Screen. Data for the rad50 strain (AID 155);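 note: 0% = growth of vehicle-only cultures of the same strain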; conditions: S. cerevisiae rad50 strain growth inhibition, hits give high values
# Procedure, shortened: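 A DNA repair-deficient yeast mutant serves as the test organism; compound-induced growth inhibition is calculated against vehicle-treated cells.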
# [2] = NCI Yeast Anticancer Drug Screen. Data for the mec2-1 strain (AID 157); conditions: S. cerevisiae mec2-1 strain, hits give high values
# Procedure, shortened: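 Readout is yeast growth inhibition, normalised to vehicle-treated controls, in the mec2-1 strain exposed to compound.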
# [3] = NCI Yeast Anticancer Drug Screen. Data for the sgs1 mgt1 strain (AID 161);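 note: 0% = growth of cultures given vehicle only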; conditions: S. cerevisiae sgs1 mgt1 strain, hits give high values
# Procedure, shortened: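 Growth of a repair-deficient yeast mutant was monitored after compound treatment and expressed as inhibition relative to vehicle-treated cultures.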
# [4] = NCI Yeast Anticancer Drug Screen. Data for the cln2 rad14 strain (AID 165);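 note: 0% = growth equal to vehicle treated cultures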; conditions: S. cerevisiae cln2 rad14 strain, hits give high values
# Procedure, shortened: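 Relative to vehicle controls, growth inhibition of compound-treated cln2 rad14 yeast was recorded.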
# [5] = NCI Yeast Anticancer Drug Screen. Data for the bub3 strain (AID 167); conditions: S. cerevisiae bub3 mutant strain, hits give high values
# Procedure, shortened: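 Inhibition values come from growth of compound-treated mutant yeast normalised to vehicle-treated controls.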
# [6] = NCI Yeast Anticancer Drug Screen. Data for the mlh1 rad18 strain (AID 175); conditions: S. cerevisiae mlh1 rad18 strain growth inhibition, hits give high values
# Procedure, shortened: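 Test agents were incubated with a yeast strain of defined genotype (DNA damage repair defect). Inhibition of growth was derived by comparison with vehicle-exposed cultures.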
# [7] = at 5.0 µM (retest, dose inferred, filed as 0.5)
# [8] = at 50.0 µM (retest, dose inferred, filed as 5.0)
SMILES,"growth inhibition [1, 7]","growth inhibition [1, 8]",growth inhibition ([1]; at 50.0 µM),"growth inhibition [2, 7]","growth inhibition [2, 8]",growth inhibition ([2]; at 50.0 µM),"growth inhibition [3, 7]","growth inhibition [3, 8]",growth inhibition ([3]; at 50.0 µM),"growth inhibition [4, 7]","growth inhibition [4, 8]",growth inhibition ([4]; at 50.0 µM),"growth inhibition [5, 7]","growth inhibition [5, 8]",growth inhibition ([5]; at 50.0 µM),"growth inhibition [6, 7]","growth inhibition [6, 8]",growth inhibition ([6]; at 50.0 µM)
Clc1cc(Cl)c(NN=C(c2ccccc2)c2ccccc2)c(Cl)c1,37%,97% (active),99.5% (active),39%,97% (active),99.2% (active),57%,98% (active),99.7% (active),43%,97% (active),99.4% (active),87% (active),98% (active),58.5%,72% (active),98% (active),99.5% (active)
COc1cc2oc(-c3ccc(O)cc3O)c(CC=C(C)C)c(=O)c2c(O)c1/C=C/C(C)C,17%,97% (active),89.5% (active),8%,98% (active),90.7% (active),10%,97% (active),91% (active),24%,98% (active),88.8% (active),11%,97% (active),88.8% (active),9%,97% (active),90.3% (active)
CC1(C(Cl)(Cl)Cl)C=CC(O)(C#CC2(O)C=CC(C)(C(Cl)(Cl)Cl)C=C2)C=C1 (configuration not stated),94% (active),7%,94.5% (active),91% (active),98% (active),98.2% (active),81% (active),-7%,98.3% (active),87% (active),97% (active),95.7% (active),98% (active),97% (active),95.4% (active),93% (active),98% (active),97.8% (active)
COc1cc(C2c3cc4c(cc3[C@@H](Nc3ccc5c(c3)OCCO5)C3COC(=O)[C@H]23)OCO4)cc(OC)c1O (some centres not stated),96% (active),93% (active),85.2% (active),97% (active),94% (active),91.2% (active),99% (active),99% (active),87.3% (active),98% (active),99% (active),85.8% (active),98% (active),99% (active),87.2% (active),95% (active),90% (active),88.8% (active)
Cc1cc(=O)oc2c(C)c3oc(CBr)cc3cc12,-11%,79% (active),54.1%,4%,67%,62.7%,-17%,64%,69.8%,32%,56%,66.2%,-4%,67%,65.4%,-2%,75% (active),63.1%
COc1cccc(C2c3cc4c(cc3OC(NNS(=O)(=O)c3ccc(C)cc3)C2C)OCO4)c1O (configuration not stated),-7%,94% (active),75.4% (active),-10%,81% (active),85.6% (active),-4%,95% (active),92.2% (active),9%,88% (active),87.2% (active),-20%,92% (active),54%,6%,94% (active),85.5% (active)
CC1=C(C(=O)Nc2cc(O)ccc2O)C(c2cccc([N+](=O)[O-])c2)C(C(=O)Nc2cc(O)ccc2O)=C(C)N1,-8%,20%,32.3%,-23%,6%,25.9%,-14%,15%,35.9%,-5%,12%,46.8%,-7%,0%,2.35%,-9%,20%,36.5%
O=C1Nc2ccccc2/C1=C\c1ccccn1,41%,76% (active),68.7%,22%,60%,30.9%,34%,76% (active),48.7%,32%,38%,9%,26%,68%,56%,49%,86% (active),51%
CCN(CC)CCOc1ccc(/C=C(\C#N)c2ccc(OC)cc2)cc1,24%,83% (active),74.5% (active),17%,96% (active),62.5%,40%,97% (active),85.9% (active),34%,90% (active),82.8% (active),44%,95% (active),68.5%,24%,84% (active),75.8% (active)
O=C([O-])c1ccc([I+]c2ccccc2)cc1,9%,65%,57%,8%,72% (active),41.8%,18%,67%,48.1%,1%,47%,65.7%,12%,79% (active),47%,10%,80% (active),80.9% (active)
COc1ccc2c(c1)CCc1c-2ccc(C)c1CCC(=O)O,5%,99% (active),72.2% (active),21%,100% (active),63.8%,19%,99% (active),63.9%,-3%,99% (active),74.2% (active),10%,99% (active),60.2%,22%,100% (active),90% (active)
COc1ccc(C2C3=C(CCC(CN(C)C)C3=O)OC3=C2C(=O)C(CN(C)C)CC3)cc1 (configuration not stated),-17%,-7%,-35.5%,-3%,-1%,4.1%,-20%,-5%,-20.6%,-1%,1%,44.7%,-17%,-17%,-3.5%,-13%,-7%,21.1%
CCN(CC)CCOC(=O)C1C(c2ccccc2)C1(c1ccccc1)c1ccccc1 (configuration not stated),1%,77% (active),73% (active),4%,63%,62.8%,8%,97% (active),88.7% (active),3%,60%,77.3% (active),8%,85% (active),75.2% (active),5%,96% (active),92.8% (active)
CCCc1cc(=O)oc2c3c(c4c(c12)OC(C)(C)CC4)O[C@H](C)[C@@H](C)[C@H]3O,8%,94% (active),83.5% (active),17%,97% (active),90.5% (active),14%,96% (active),89.2% (active),18%,95% (active),88.7% (active),23%,96% (active),86.8% (active),10%,95% (active),86.5% (active)
Cc1ccc(-n2cc(-c3ccc(Cl)cc3)c3c(N)ncnc32)cc1,37%,95% (active),97.1% (active),15%,97% (active),94.8% (active),60%,94% (active),98.3% (active),-3%,96% (active),88.3% (active),14%,97% (active),92% (active),30%,95% (active),96.8% (active)
O=C(CCSCCC(=O)NNc1ccccc1)NNc1ccccc1,4%,32%,24.4%,-1%,28%,3.5%,4%,37%,20.4%,6%,23%,23.4%,7%,44%,-14.7%,15%,58%,35.9%
Cc1cc(C)c(C(=O)/C=C/C(=O)c2ccccc2)c(C)c1,86% (active),95% (active),62.4%,89% (active),96% (active),78.1% (active),85% (active),96% (active),90.6% (active),51%,95% (active),47.2%,89% (active),96% (active),96% (active),93% (active),96% (active),92.7% (active)
CC(C)(C)CC(C)(C)c1ccc(O)c(O)c1,96% (active),99% (active),93.3% (active),100% (active),99% (active),94.2% (active),98% (active),99% (active),94.5% (active),55%,99% (active),92.3% (active),86% (active),98% (active),93.3% (active),100% (active),99% (active),93.2% (active)
N=C(N)SC1c2ccccc2-c2cc([N+](=O)[O-])ccc21 (configuration not stated),29%,98% (active),97.7% (active),13%,98% (active),98.1% (active),22%,98% (active),98.6% (active),14%,98% (active),97.8% (active),11%,99% (active),98% (active),17%,99% (active),98.5% (active)
